Measured values published in the supplement of paper PMC8253809.
Where “and” joins values, the source holds several entries; their conditions need not be identical. Equal values may be shown once.

Columns and labels:
Assay in all cases: growth inhibition (% activity, log2 RLU normalised to DMSO / staurosporine); higher = more growth inhibition
Conditions in all cases: 33 µM
DIPGX29 = test system: DIPGX29 (H3.3 K27M diffuse intrinsic pontine glioma line)
How it was run: (§1)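 The growth-inhibition value is the median over replicates. pHGG cell lines and H9-derived neural stem cells on Geltrex-coated 384-well plates received approved drugs by pin tool at a single final concentration of about 33 μM, in triplicate, for 7 days at 37 °C, 5% CO2. CellTiter-Glo luminescence was log2-transformed and normalised per plate to % activity between solvent and positive control wells.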

DIPGX37 = test system: DIPGX37 (H3.3 K27M diffuse intrinsic pontine glioma line)
How it was run: as §1

DIPGX7 = test system: DIPGX7 (H3.3 K27M diffuse intrinsic pontine glioma line)
How it was run: as §1

DIPGX9 = test system: DIPGX9 (diffuse intrinsic pontine glioma line)
How it was run: as §1

HGGX39 = test system: HGGX39 (paediatric high-grade glioma line)
How it was run: as §1

HGGX6 = test system: HGGX6 (H3.3 G34R paediatric high-grade glioma line)
How it was run: as §1

HNSC = test system: HNSC
How it was run: as §1

SUDIPGIV = test system: SUDIPGIV (diffuse intrinsic pontine glioma line)
How it was run: as §1

SUDIPGVI = test system: SUDIPGVI (diffuse intrinsic pontine glioma line)
How it was run: as §1

SUDIPGXIII = test system: SUDIPGXIII (diffuse intrinsic pontine glioma line)
How it was run: as §1

Compound | growth inhibition (DIPGX29) | growth inhibition (DIPGX37) | growth inhibition (DIPGX7) | growth inhibition (DIPGX9) | growth inhibition (HGGX39) | growth inhibition (HGGX6) | growth inhibition (HNSC) | growth inhibition (SUDIPGIV) | growth inhibition (SUDIPGVI) | growth inhibition (SUDIPGXIII)
CS(=O)(=O)Nc1ccc([N+](=O)[O-])cc1Oc1ccccc1 | 0.913% | 1.17% | 0.12% | 0.568% | 2.03% | -1.72% | 27.3% | -3.67% | -1.3% | -2.23%
CCCC(C(=O)OCCN(CC)CC)(c1ccccc1)c1ccccc1 | 3.18% | 1.54% | 2.35% | 0.685% | 0.885% | 3.92% | 4.69% | 1.52% | 1.12% | 2.55%
O=C(O)C1(C(=O)O)CCC1.[NH2-].[NH2-].[Pt+2] | -2.53% | 0.00905% | -1.49% | -0.992% | -2.69% | -4.21% | 4.08% | -3.4% | -3.41% | -0.0982%
N#C[C@@H]1CCCN1C(=O)CNC12CC3CC(CC(O)(C3)C1)C2 | -0.11% | -0.458% | -0.508% | -1% | 0.579% | -2.32% | 14.2% | 0.0993% | -3.27% | -3.49%
NC(CO)C(=O)NNCc1ccc(O)c(O)c1O (stereo not given) | -0.675% | 0.574% | -0.561% | -0.46% | -0.00682% | 2.73% | -2.22% | -0.604% | 0.203% | -7.46%
CO[C@H]1C[C@@H]2CC[C@@H](C)[C@@](O)(O2)C(=O)C(=O)N2CCCC[C@H]2C(=O)O[C@H]([C@H](C)C[C@@H]2CC[C@@H](OC(=O)C(C)(CO)CO)[C@H](OC)C2)CC(=O)[C@H](C)/C=C(\C)[C@@H](O)[C@@H](OC)C(=O)[C@H](C)C[C@H](C)/C=C/C=C/C=C/1C | 1.36% | 0.103% | 4.97% | 14% | 6.98% | 5.24% | 3.52% | 1.47% | 3.49% | -0.989%
COc1cc([C@@H]2c3cc4c(cc3[C@@H](O[C@@H]3O[C@@H]5CO[C@@H](c6cccs6)O[C@H]5[C@H](O)[C@H]3O)[C@H]3COC(=O)[C@H]23)OCO4)cc(OC)c1O | 22% | 1.57% | 29.9% | 47.9% | 14.2% | 23.6% | 59.9% | 48% | 10% | 20.7%
CC(C(=O)O)c1ccc(C(=O)c2cccs2)cc1 (stereo not given) | -1.23% | -0.791% | -0.391% | -0.699% | -0.848% | 1.96% | -0.802% | -4.32% | 0.938% | -0.105%
O=S(=O)(O)c1cc(O)ccc1O | -4.18% | -4.39% | -0.642% | -3.41% | -5.27% | -3.97% | 13.9% | -3.95% | -12.4% | 1.53%
Cc1[nH]c(=O)c(C#N)cc1-c1ccncc1 | 1.05% | 4.4% | 1.37% | 1.64% | 3.34% | -0.118% | 3.65% | 2.63% | 4.48% | -1.25%
NC(N)=Nc1nc(CSCC/C(N)=N/S(N)(=O)=O)cs1 | -1.68% | -1.77% | -1.85% | -0.682% | -0.78% | -1.75% | -0.722% | -1.56% | -8.72% | -0.00988%
CCOC(=O)OC(C)OC1=C(C(=O)Nc2ccccn2)N(C)S(=O)(=O)c2ccccc21 (stereo not given) | -0.868% | 0.235% | -2.67% | -1.56% | -0.486% | -1.42% | -2.72% | -2.47% | -3.26% | -1.05%
CO[C@H]1C[C@@H]2CC[C@@H](C)[C@@](O)(O2)C(=O)C(=O)N2CCCC[C@H]2C(=O)O[C@H]([C@H](C)C[C@@H]2CC[C@@H](OCCO)[C@H](OC)C2)CC(=O)[C@H](C)/C=C(\C)[C@@H](O)[C@@H](OC)C(=O)[C@H](C)C[C@H](C)/C=C/C=C/C=C/1C | 4.26% | 2.47% | 3.53% | 14% | 8.9% | 7.45% | 7.71% | 1.16% | 10.5% | 1.36%
CNS(=O)(=O)CCc1ccc2[nH]cc(C3CCN(C)CC3)c2c1 | 0.0879% | 3.2% | 0.944% | 1.8% | 1.37% | -0.244% | 1.62% | 1.09% | 2.79% | -1.47%
CC(C)[C@H](N)C(=O)OCCOCn1cnc2c(=O)nc(N)[nH]c21 | 0.298% | 0.698% | -1.22% | 1.11% | 0.616% | 1.05% | -0.55% | -0.767% | 0.129% | 1.61%
C[C@H](CCC(=O)O)[C@H]1CC[C@H]2[C@@H]3CC[C@@H]4C[C@H](O)CC[C@]4(C)[C@H]3CC[C@]12C | -0.532% | -0.978% | -2.9% | -2.11% | 0.371% | -1.49% | -2.18% | -1.6% | -1.83% | 1.26%
C[C@@H]1CN(c2c(F)c(N)c3c(=O)c(C(=O)O)cn(C4CC4)c3c2F)C[C@H](C)N1 | 0.694% | 1.71% | 3.53% | 1.04% | 1.49% | -2.08% | 33.6% | 1.6% | -0.838% | -0.539%
O=C1c2ccccc2C(=O)C1c1ccccc1 | -0.501% | -1.03% | -0.877% | -0.146% | 1.52% | 0.118% | -1.43% | 0.701% | 0.683% | 0.357%
C[C@H](Cc1cc2c(c(C(N)=O)c1)N(CCCO)CC2)NCCOc1ccccc1OCC(F)(F)F | 1.54% | 2.46% | 0.991% | -0.478% | 0.741% | -0.678% | 3.54% | 1.64% | 1.49% | -1.83%
NCCc1c[nH]cn1 | -0.622% | 0.871% | -1.55% | 0.0733% | 1.84% | 3.55% | -2.23% | 0.269% | -0.51% | 22.9%
Cc1nccn1CC1CCc2c(c3ccccc3n2C)C1=O (stereo not given) | 2.17% and 0.0485% | 1.96% and -0.656% | 5.12% and 2.92% | 1.4% and -0.3% | 4.82% and 1.34% | 1.68% and -1.02% | 3.47% and -2.09% | -0.0678% and -2.33% | 2.21% and -0.977% | -0.102% and 0.0786%
